Compounds with a hit are over-represented: about 8% of the library has one in this group of screens.
MARV entry inh – blocks Marburg virus binding or cell entry. actives 6.5% (n = 18,000). Potency, µM (top dose mostly 49.2 µM), without a hit: at the top dose activity change, negative = inhibition, usual class: inhibitors. Marburg virus pseudotype entry/binding inhibition, cell-based. AID 720532
LASV entry inh – Lassa virus entry inhibition; Lassa virus pseudotyped entry inhibition, cell-based qHTS; Potency, µM (doses to about 49.2 µM), inactives show top-dose activity change, negative = inhibition, hits mostly inhibitors; actives 4.1% (n = 18,000); AID 720533
Numbers without * were called inactive; ? = inconclusive; · = no result shown; ! = a repeat was not active; [ ] = remark or other dose. Calls follow the shape of the full dose curve; tested in HEK293 cells. % is scaled to controls: 0 for no effect and ±100 for the full control effect; potency is read from the fitted curve at half-maximal effect.

SMILES | MARV entry inh | LASV entry inh
C=C1CCC(O)C/C1=C\C=C1/CCCC2(C)C1CCC2C(C)/C=C/C(C)C(C)C (configuration not stated) | 27% | -29%
CO[C@@]12C[C@@H](COC(=O)c3cncc(Br)c3)CN(C)[C@H]1Cc1cn(C)c3cccc2c13 | -1% | 4%
COc1ccc(Nc2ncc(-c3ccccc3)o2)cc1OC | -31% | ·
COCCNc1nc(-c2ccccc2C)nc2ccccc12 | -1% | -2%
CC1(C)CN(CCc2ccccc2)C(=O)[C@@H]1CC(=O)Nc1ccccc1 | 4% | 20%
CCc1cc(Cl)c(OC)c(C(=O)NC[C@@H]2CCCN2CC)c1O | 4.5µM* | ?
COc1ccc2cc(CCC(C)=O)ccc2c1 | 54%[17.8 µM] | 50%[17.8 µM]
COC(=O)C1=C[C@]2(c3ccccc3C[C@H](OC)[C@@H]2C)[C@H]2C=C[C@H]1C2 | 8%[8.59 µM] | -23%[8.59 µM]
C=C(CO[C@@H]1C=C[C@@H](c2ccccc2)O[C@@H]1COC)c1ccccc1 | -4%[8.59 µM] | 9%[8.59 µM]
CCCCCCCC(=O)OCC(O)CO (configuration not stated) | 13% | 0%
C[C@H]1CC[C@H]2C(=O)N(Cc3ccccc3)C[C@@H](O)CN2[C@H]1c1cccc(Br)c1 | 10%[8.59 µM] | ·
CCOc1ccc(N=C(C)Nc2ccc(OCC)cc2)cc1 | 11µM* | -11%
COC(=O)c1ccc(O)cc1 | 3% | -7%
C=CC[C@@H]1C=C[C@H](ON=C[C@@H](C)[C@H](OCc2ccccc2)C(C)C)[C@H](CO)O1 | -10%[8.59 µM] | ·
C[C@H]1CCC[C@H](O)CCCCCc2cc(O)cc(O)c2C(=O)O1 | 14% | -26%
CCOC(=O)CN1C(=O)NC(c2cccc(C(F)(F)F)c2)C(C(=O)OC)=C1C (configuration not stated) | -11%[8.59 µM] | -14%[8.59 µM]
c1ccc2sc(N3CCN(Cc4ccc5c(c4)OCO5)CC3)nc2c1 | 8% | 34%
Cc1ncc2c(c1CNC(=O)c1ccccc1F)CCN(C(=O)c1ccc3c(c1)OCCO3)C2 | 5% | ?
OC1(c2ccc(Cl)c(C(F)(F)F)c2)CCN(CCCC(c2ccc(F)cc2)c2ccc(F)cc2)CC1 | 2.8µM* | 11µM*
C[C@H]1CC[C@@H]2[C@@H](C)[C@H]3[C@H](C[C@H]4[C@@H]5CC=C6CC(O[C@@H]7O[C@H](CO)[C@H](O)[C@H](O[C@@H]8O[C@H](CO)[C@@H](O)[C@H](O)[C@H]8O)[C@H]7O[C@H]7O[C@@H](C)[C@H](O)[C@@H](O)[C@H]7O)CC[C@]6(C)[C@H]5CC[C@]34C)N2C1 (some centres not stated) | 16µM* | 32µM*
O[C@@H]1[C@@H]2c3cc4c(cc3CN3CCC(=C[C@@H]1O)[C@H]23)OCO4 | 2.5µM* | ?
CC1(C)C(=O)NC2=C1C(=O)C(=O)c1ccccc12 | 4µM* | 13µM*
C=CCN1c2ccccc2[C@]23CCC(=O)N(CCOC)C2=NC(C(=O)OC)=C(C(=O)OC)[C@H]13 | 13%[8.59 µM] | 50%[8.59 µM]
CC(C)C1C(=O)N(Cc2cn(CCC3OCCCO3)nn2)CCS(=O)(=O)N1Cc1ccc(-c2ccc(F)cc2)cc1 (configuration not stated) | ? | -21%
Oc1ccc(OCc2ccccc2)cc1 | -25%[17.8 µM] | ?
SMILES | MARV entry inh | LASV entry inh
CCc1nn2ncccc2c1-c1ccnc(NC2CC2)n1 | -14% | ·
Clc1ccccc1CNCC1CCC(CNCc2ccccc2Cl)CC1 (configuration not stated) | 6.3µM* | 20µM*
CO[C@@H]1[C@@H](O[C@@H]2O[C@H](C)[C@@H](O[C@H]3C[C@@](C)(O)[C@@H](O)[C@H](C)O3)[C@H](N(C)C)[C@H]2O)[C@@H](CC=O)C[C@@H](C)[C@@H](O[C@@H]2CC[C@H](N(C)C)[C@@H](C)O2)/C=C/C=C/C[C@@H](C)OC(=O)C[C@H]1OC(C)=O | 3.2µM* | ?
Cc1cc(C)c(-c2cc([C@H](C)ON=C[C@@H](C)[C@H](OCc3ccccc3)C(C)C)on2)c(C)c1 | 6%[8.59 µM] | -2%[8.59 µM]
Fc1ccc(Nc2nccc(-c3c(-c4ccc(C(F)(F)F)cc4)nn4ncccc34)n2)cc1F | -5% | 6%
O=C(O)c1cc(N(Cc2ccccc2O)Cc2cc(O)ccc2O)ccc1O | 20µM*! | ?
C=C(CCN1C=C(C(=O)OCC)C(c2ccccc2)NC1=O)c1ccccc1 (configuration not stated) | ? | 19%[8.59 µM]
COc1c(C(N)=O)cc(-c2ccc(Cl)cc2)cc1-c1ccc(S(N)(=O)=O)cc1 | -50% | ?
C=C1CC/C=C(\C)CC[C@@H]2[C@@H]1CC2(C)C | 7% | -2%
CCCCCCCCCCCCCC[n+]1ccc(C)cc1 | ? | 22µM*
O=C1NC(=O)C(N2CCc3ccccc32)=C1c1ccc(Cl)cc1 | ? | -18%
COc1cccc([C@H]2Oc3ccc(OC)cc3C(=NO[C@@H](C)CN3CCCCc4nc(C)c(C)cc43)[C@H]2O)c1 | -17%[8.59 µM] | -16%[8.59 µM]
Cc1ccc2c(-c3ccnc(Nc4cccc(C(F)(F)F)c4)n3)c(-c3ccccc3)nn2n1 | 4µM* | ·
O=S(=O)(O)c1cc(N=C=S)ccc1/C=C/c1ccc(N=C=S)cc1S(=O)(=O)O | -3% | 34%
COc1ccc2[nH]cc(CCNc3ncncc3-c3ccc(N(C)C)cc3)c2c1 | 16µM* | -19%
CCCCN1CC(COc2ccccc2)Oc2cc(Br)ccc2S1(=O)=O (configuration not stated) | ? | -19%
CCOC(=O)C1=C(C)NC(C)=C(C(=O)OC)[C@H]1c1cccc([N+](=O)[O-])c1 | ? | -6%
CC(C)(C)CC(C)(C)c1ccc(O)cc1 | 45µM*! | ?
CCCCCCN1C[C@H](n2cc(C3CC3)nn2)[C@@H](O)C[C@H]1c1ccc(OC)cc1 | -20% | ·
CC(C)CON=C1C[C@@H](O)[C@@H](O)[C@@H]2[C@H]3C(=O)N(c4ccc(F)cc4F)C(=O)[C@@H]3CC[C@@H]12 | -13%[8.59 µM] | 5%[8.59 µM]
COC(=O)[C@@H]1[C@@H](c2ccccc2)NC(=O)N(Cc2ccccc2)[C@@H]1C | -5%[8.59 µM] | 5%[8.59 µM]
CSCC[C@H](C=O)NC(=O)[C@H](CC(C)C)NC(=O)[C@H](CC(C)C)NC(C)=O | ? | 18%
CCN(CC)CCNC(C(=O)OCCC(C)C)c1ccccc1 (configuration not stated) | ? | -10%
CC(CCN1CCCc2nc(C)c(C)cc21)=NOC[C@@H](O)[C@H]1O[C@@H]2OC(C)(C)O[C@H]2[C@@H]1O | -8%[8.59 µM] | 35%[8.59 µM]
COC(=O)[C@@]1(O)C[C@@H]2O[C@@]1(C)n1c3ccccc3c3c4c(c5c6ccccc6n2c5c31)C(=O)NC4 | 14µM* | -20%
SMILES | MARV entry inh | LASV entry inh
Cn1cc(C2=C(c3cn(C4CCN(Cc5ccccn5)CC4)c4ccccc34)C(=O)NC2=O)c2ccccc21 | 7.1µM* | ?
COc1ccccc1C1CN(Cc2cccc(C)n2)Cc2ccccc2O1 (configuration not stated) | 5.6µM* | 7.1µM*
CC(NCCc1ccc(O)cc1)C(O)c1ccc(O)cc1 (configuration not stated) | 7% | -23%
CC(C(=O)OC1CC2CCC(C1)N2C)c1ccc(Br)cc1 (configuration not stated) | 28µM* | -11%
COC(=O)C1=C(C)N(Cc2ccccc2)C(=S)NC1c1cccc(F)c1 (configuration not stated) | 48%[8.59 µM] | 1%[8.59 µM]
CC(C)[C@@]1(NC(=O)[C@@H]2C[C@@H]3c4cccc5[nH]cc(c45)C[C@H]3N(C)C2)O[C@@]2(O)[C@@H]3CCCN3C(=O)[C@H](Cc3ccccc3)N2C1=O | 7.1µM* | 35µM*!
